{"source": "paper PMC12136788", "binders": {"B1": {"name": "83126405_83126525_1642_CDS_ENSMUSG00000058881_ENSMUST00000071233|mouse|control|control (ssRNA)", "RNA": "GGGAGUUCUACAGUCCGACGAUCCCGGGGAUCAAGGUGGCCAGAAAGCAUGGGGUCCCCAGGUACACUGGCCCUCUUCCUCGGGGGAGCUUGGGUAGCCGGAGCAUCCUGUUCACGCUUGCGUUUUUCCUGGCUCACCAGUAUCAACAGAGGAUUGAGCAUCA"}, "B2": {"name": "chr7:54825262:54825263:-_ENSG00000132432_ENST00000352861|hu_hu|hu_hu_hu_mus_False|18_38 (ssRNA)", "RNA": "GGGAGUUCUACAGUCCGACGAUCCUGCCGGCUGGGCUCCACAAACUGCAUUACCUGAUCCAUGUUUGUUGGAUGGCGGAUUGAGAGCGUAGAGACAACGUAGCACUGAGAGAACCGGAUGGAGGCCAACCGGAAGCUGGCAACCAACAGAGGAUUGAGCAUCA"}, "B3": {"name": "chr2:42543136:42543137:+_ENSG00000143924_ENST00000318522|hu_mus|FALSE|FALSE (ssRNA)", "RNA": "GGGAGUUCUACAGUCCGACGAUCAUCUACUGAGUAGCGCAUCACAGACAGCUGCUCAUUGCCAUCCGUGUGGAUUGACACCAGAUCUCUUGUUUCUGCAUCCAGAACAAACCACCUGCCUGAGUGCGUUCCAAUGGCUACCACCAACAGAGGAUUGAGCAUCA"}, "B4": {"name": "chr19:8913615:8913616:-_ENSMUSG00000071658_ENSMUST00000096259|mus_hu|mus_mus_mus_hu_False|48_78 (ssRNA)", "RNA": "GGGAGUUCUACAGUCCGACGAUCAGGGUACCAAAACCUUCUGCCUGAAAUGGGUGCCCCACCCUGCAGGGAGUUGCAGCUGAAAGUAUCCGUAGCAGAAGCAGUGACUAUACGAAAGGAGGCCCCUGGGGAGGGCCAGGCCAGCAACAGAGGAUUGAGCAUCA"}, "B5": {"name": "chr12:8945443:8945444:+_ENSMUSG00000020585_ENSMUST00000020909|mus_mus|motif|central (ssRNA)", "RNA": "GGGAGUUCUACAGUCCGACGAUCUGGAAACGUACAAAUGAGAAGCAUGCAACCAUCAUCUUCCACAGUCAAGUCAAACUGCGGUUUCUCUCUCUCUCCUGUUUCAUAGAGCUGGAAACUGCAGGUGUUAUACCCAACCUAUUCCAACAGAGGAUUGAGCAUCA"}, "B6": {"name": "117863777_117864697_1263_CDS_ENSMUSG00000017715_ENSMUST00000132676|mouse|control|control (ssRNA)", "RNA": "GGGAGUUCUACAGUCCGACGAUCGCGGUCCUGGCGGUUGGUGAAGUAUGAGUCACUCAGGUUUGCACCACUCAGGAUGACGUUGUUGUCAAAGAGGUACACCUUGAUGUGCUGGAGGCCGAUGGUCUCAUUGAAGCGCUCAGGCAACAGAGGAUUGAGCAUCA"}, "B7": {"name": "chr10:127876205:127876206:+_ENSMUSG00000025373_ENSMUST00000096386|mus_mus|FALSE|FALSE (ssRNA)", "RNA": "GGGAGUUCUACAGUCCGACGAUCGGGGCCACCGAGGCAACACAGACACCCUCUUGAGGCAGUGCCGUUCUGGAUCAGCAGAGCCAGACAGCAGCUUCCUGCUGAGUGUACGAACACCAGUGCUCUCACGCCCACCCCUUCCUUCAACAGAGGAUUGAGCAUCA"}, "B8": {"name": "chr6:41757443:41757444:+_ENSG00000214736_ENST00000398881|hu_mus|hu_hu_hu_mus_False|1_38 (ssRNA)", "RNA": "GGGAGUUCUACAGUCCGACGAUCGAACCGUGCAGAGGCAACAUCUCAGCCGACACUGGGGGAUGGGGGGGCAGUGGGGGGGGGUUCAGGCAAGGAGAAGAAAAGUGCUUCAGCUGCCACUCAGGUAGGAUCUUGUGGGGCACACAACAGAGGAUUGAGCAUCA"}, "B9": {"name": "chr7:133639990:133639991:-_ENSMUSG00000032637_ENSMUST00000167759|mus_hu|FALSE|FALSE (ssRNA)", "RNA": "GGGAGUUCUACAGUCCGACGAUCGGUAGAGAGUUCUUUUACAUCUGUGGGGGCCAGGGAGAUCUUUGGAGAAGCUGGAGAAAUGGAGCCCACUCCAGGAUCUGAGACUGAUGAGGUCACAGGGAUGGAGGCUGAAGAGGUUGGCAACAGAGGAUUGAGCAUCA"}, "B10": {"name": "53565353_53565853_12282_CDS_ENSG00000086758_ENST00000262854|human|control|control (ssRNA)", "RNA": "GGGAGUUCUACAGUCCGACGAUCCCCAUCAGCAAGGUGGGUCGUGGACUGCCGUAGGAUCUGGUUUAACACAGUGCGGUGAGUCUCUGCAAAGCGAAGGAACUUCUGUGUGUCAGGGGGCAGGCUUGAGGAGAUGUGCAUAGACAACAGAGGAUUGAGCAUCA"}, "B11": {"name": "chr10:77750680:77750681:-_ENSMUSG00000001211_ENSMUST00000139282|mus_hu|FALSE|FALSE (ssRNA)", "RNA": "GGGAGUUCUACAGUCCGACGAUCGCGGCGGUAGAGCUGCUUGCUGACCGGCCAGAGCGCCAGCGUGCACAGCUGGACGAAGUUGAUGACCAGACCACUCACCACGAAGACAAAGCCGACCAGCAGGUGCAGCACGAACUGGGUCAACAGAGGAUUGAGCAUCA"}, "B12": {"name": "chr6:41757443:41757444:+_ENSG00000214736_ENST00000398881|hu_mus|hu_hu_hu_mus_False|28_38 (ssRNA)", "RNA": "GGGAGUUCUACAGUCCGACGAUCGAACCGUGCAGAGGCAACAUCUCAGCCGACACUGGGGGAUGGGGGGGCAGUGGGGGGGGGUUCAGGCAAGGAGAAGAAAAGUGCCCAUCUGAACACUCAGGUAGGAUCUUGUGGUCACAGCAACAGAGGAUUGAGCAUCA"}, "B13": {"name": "66332798_66333947_12362_CDS_ENSMUSG00000038664_ENSMUST00000042824|mouse|control|control (ssRNA)", "RNA": "GGGAGUUCUACAGUCCGACGAUCUUCACCACUUUCUGUCAAGGCCAUUGAGUGCCCAUCUGAGCCACAGGAAGUCACCAGCUGGGUCACCACAAAACCUUGUAGGGCUGAAAUCACAGUCAGCACAUGAAGGUCGUCUGAAUUCAACAGAGGAUUGAGCAUCA"}, "B14": {"name": "chr6:41757443:41757444:+_ENSG00000214736_ENST00000398881|hu_mus|hu_hu_hu_mus_False|1_68 (ssRNA)", "RNA": "GGGAGUUCUACAGUCCGACGAUCGAACCGUGCAGAGGCAACAUCUCAGCCGACACUGGGGGAUGGGGGAACAAAAGGGGGGGGUUCAGGCAAGGAGAGGGAGUCAACUUCAGCUGCCACUCAGGUAGGAUCUUGUGGGGCACACAACAGAGGAUUGAGCAUCA"}, "B15": {"name": "chr15:43699750:43699751:-_ENSG00000067369_ENST00000382044|hu_hu|motif|central (ssRNA)", "RNA": "GGGAGUUCUACAGUCCGACGAUCACACUUCAGCACCGAGGCUGGGCAUGAGGGGUCCGUCACCACCACAUCAAAUACCCCGGAAGCAAUAUCUUUGUUAUGGGCACUUGAAUGGUGCUGCUUCACAGAGGCUGCACCACCAGUCAACAGAGGAUUGAGCAUCA"}, "B16": {"name": "chr6:41757443:41757444:+_ENSG00000214736_ENST00000398881|hu_mus|hu_hu_hu_mus_False|58_58 (ssRNA)", "RNA": "GGGAGUUCUACAGUCCGACGAUCGAACCGUGCAGAGGCAACAUCUCAGCCGACACUGGGGGAUGGGGGGGCAGUGGGAAACUAGGCAGGCAAGGAGAGGGAGUCAACUUCAGCUGCCACUCAGGUAGGAUCUUGUGGUCACAGCAACAGAGGAUUGAGCAUCA"}, "B17": {"name": "chr6:41757443:41757444:+_ENSG00000214736_ENST00000398881|hu_mus|hu_hu_hu_mus_False|18_28 (ssRNA)", "RNA": "GGGAGUUCUACAGUCCGACGAUCGAACCGUGCAGAGGCAACAUCUCAGCCGACACUGGGGGAUGGGGGGGCAGUGGGGGGGGGUUCAGGCAAGGAGAGGGAGUCAACCCAUCUGAAUCAAACUUCAGGAUCUUGUGGUCACAGCAACAGAGGAUUGAGCAUCA"}, "B18": {"name": "chr6:41757443:41757444:+_ENSG00000214736_ENST00000398881|hu_mus|hu_hu_hu_mus_False|28_28 (ssRNA)", "RNA": "B12 RNA with A98G, A100G, A102G, A103U, G104C, U105A, G106A"}}, "note": "Substitutions are numbered along the chain they refer to. Over roughly 24,000 sequences, “enrichment r” has its median near 0.99; the highest 2% begin near 3.7. This excerpt belongs to a sample that is enriched for the highest values."}
{"target": "T1, UNK ZnF1-3 (human, UniProt Q9C0B0 31-174)", "T1 sequence": "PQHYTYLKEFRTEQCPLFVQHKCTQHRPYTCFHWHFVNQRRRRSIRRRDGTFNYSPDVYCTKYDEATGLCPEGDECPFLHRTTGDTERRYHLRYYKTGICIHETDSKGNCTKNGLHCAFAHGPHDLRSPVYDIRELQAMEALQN", "assay": "nsRBNS (natural sequence RNA bind-n-seq); RBNS binding buffer (assumed for nsRBNS): 25 mM Tris pH 7.5, 150 mM KCl, 3 mM MgCl2, 0.01% Triton X-100, 500 ug/ml BSA, 20 U/ml SUPERase-In, 4 C; UNK is unkempt and MSI1 is Musashi-1; names of the RNAs are library labels; protein concentration not given here; high values mean tight binding", "units": {"binding signal": "enrichment R"}}
{"binder": "B1", "binding signal": 0.53}
{"binder": "B2", "binding signal": 0.908}
{"binder": "B3", "binding signal": 0.836}
{"binder": "B4", "binding signal": 1.24}
{"binder": "B5", "binding signal": 0.736}
{"binder": "B6", "binding signal": 0.897}
{"binder": "B7", "binding signal": 1.13}
{"binder": "B8", "binding signal": 4.72}
{"binder": "B9", "binding signal": 2.03}
{"binder": "B10", "binding signal": 1.49}
{"binder": "B11", "binding signal": 0.809}
{"binder": "B12", "binding signal": 3.96}
{"binder": "B13", "binding signal": 0.824}
{"binder": "B14", "binding signal": 3.16}
{"binder": "B15", "binding signal": 0.852}
{"binder": "B16", "binding signal": 2.2}
{"binder": "B17", "binding signal": 5.1}
{"binder": "B18", "binding signal": 5.01}
